Screens from PubChem BioAssay.
Only some compounds are listed: those with a hit (about 2.6% of all), similar ones and a draw of the others.
LGR2 antag: inhibitors of bursicon-induced LGR2 CRE-luciferase signal, primary screen, cell-based, HEK293, CRE-luciferase reporter, bursicon stimulation; bursicon-stimulated, 4 h; AID 720647, 2013; inhibition, % at 9.99 µM; Drosophila bursicon receptor LGR2 (rickets); hit rate 0.35% among 380,000;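 active = drop in luminescence signal, shown as inhibition above about 50% in the replicate tests, limit read from the data, passing the limit was not always enough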;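 also: agonist challenge used bursicon conditioned medium at about half maximal strength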
TWEAK Fn14 block: inhibitors of TWEAK-Fn14 signaling, primary screen, luciferase reporter cells, uHTS; TWEAK-stimulated Fn14 reporter cells, luciferase luminescence, 8 h; inhibition, % at 10 µM; hit rate 2% among 360,000; AID 1159606, 2016; in the data active = inhibition above about 50%
EWS-Fli block: EWS/Fli-driven NR0B1 reporter inhibitors, primary screen, A673 cells, NR0B1 luciferase, luminescence, MLPCN library; hit rate 0.67% among 350,000; inhibition, % at 12.6 µM; viability-normalised; AID 651661, 2012;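 active = mean inhibition of at least 50% after viability correction, with every replicate also passing that limit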;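 also: firefly luciferase signal divided by Alamar Blue viability fluorescence both relative to DMSO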
TROY NFkB inh: inhibitors of TROY-driven NF-kB signaling, primary screen, Q293 LMP1-TROYcd cells, NF-kB luciferase, uHTS; Q293 LMP1-TROYcd NF-kB luciferase reporter, 4 h; inhibition, % at 10 µM; hit rate 0.98% among 360,000; AID 1347056, 2019;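 active = compounds whose plate-normalised and pattern-corrected inhibition of the luciferase reporter signal at the single screening dose is 50% or more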
EBV LMP1 NFkB: EBV LMP1-driven NF-kappaB luciferase reporter inhibitors, primary screen, cell-based, luminescence, single point; hit rate 0.69% among 350,000; LMP1-induced NF-kappaB luciferase reporter cells; inhibition, % at 12.5 µM; AID 504558, 2011; in the data active = inhibition above about 41%;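 also: 0% = neutral control wells and 100% = reference inhibitor control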
Starred values were filed as active, the others as inactive; ! = not active in a repeat.

OCC1OC(n2cnc3cc(Cl)c(Cl)cc32)C(O)C1O (stereo unspecified) was read as LGR2 antag 19, TWEAK Fn14 block 21, EWS-Fli block 14 and TROY NFkB inh 54*.
Cc1ccc(OC(=O)N(C)C[C@H]2OCc3cnnn3CCCC(=O)N([C@@H](C)CO)C[C@@H]2C)cc1 was read as LGR2 antag -1 and EWS-Fli block 0.
`Cc1cc(N(CCCl)CCCl)ccc1C=NNC(=O)Cc1cc(=O)oc2cc(O)ccc12` gave LGR2 antag -2, TWEAK Fn14 block 3, EWS-Fli block 24, TROY NFkB inh 16 and EBV LMP1 NFkB 35.
For COC(=O)[C@@H]1[C@@H](CO)[C@@H]2Cn3c(ccc(/C=C/c4ccccc4)c3=O)[C@H]1N2C(=O)C1CC1 the results were LGR2 antag -10 and EWS-Fli block 3.
`O=C1NC(=O)C(=Cc2ccc(-c3ccc(Cl)cc3)o2)C(=O)N1` gave TWEAK Fn14 block 80*, TROY NFkB inh 56* and EBV LMP1 NFkB 1.
For COc1ccc(-c2ccc([C@H]3[C@H](CO)N4CCCCN(C(=O)Cc5ccccc5)C[C@@H]34)cc2)cc1 the results were LGR2 antag 8.
CSCCC(c1nnnn1-c1c(C)cccc1C)N1CCC2(CC1)C(=O)NCN2c1ccccc1 (stereo unspecified) was read as LGR2 antag inconclusive, TWEAK Fn14 block 30, EWS-Fli block 1 and TROY NFkB inh 35.
C[C@H]1CN([C@@H](C)CO)C(=O)CCCn2cc(nn2)CO[C@H]1CN(C)C(=O)Oc1cccc2ccccc12 was read as LGR2 antag 2 and EWS-Fli block 3.
For Cc1ccc(OC(=O)N(C)C[C@@H]2OCc3ccccc3-c3c(n(C)c4ccccc34)C(=O)N([C@@H](C)CO)C[C@H]2C)cc1 the results were LGR2 antag 33 and EWS-Fli block 24.
Screening Cc1cc(N(CCCl)CCCl)ccc1/C=N/NC(=O)c1ccco1 returned TWEAK Fn14 block 9, TROY NFkB inh -35 and EBV LMP1 NFkB 53*.
For Clc1ccc(C(c2ccc(Cl)cc2)n2cc[n+](CC(OCc3ccc(Cl)cc3Cl)c3ccc(Cl)cc3Cl)c2)cc1 (stereo unspecified) the results were LGR2 antag 87*, TWEAK Fn14 block 77*, EWS-Fli block 49, TROY NFkB inh 80* and EBV LMP1 NFkB 0.
COc1ccc(-c2cc(-c3ccccc3)[n+](C)c(-c3ccccc3)c2)cc1 was read as LGR2 antag 44, TWEAK Fn14 block 23, EWS-Fli block 39, TROY NFkB inh 43 and EBV LMP1 NFkB 10.
For CCOC(=O)[C@]12Cc3cc(OC)ccc3[C@H]1N(CC(=O)OC)C(=O)c1ccccc12 the results were LGR2 antag 0, TWEAK Fn14 block 13, EWS-Fli block 2 and TROY NFkB inh 2.
CC(C)CCNC(=O)c1c(N)n(Cc2ccc3c(c2)OCO3)c2nc3ccccc3nc12 was read as TWEAK Fn14 block 49, TROY NFkB inh 60* and EBV LMP1 NFkB -16.
Screening O=C(O)[C@@H]1[C@@H](CO)[C@@H]2Cn3c(ccc(-c4cccc(F)c4)c3=O)[C@H]1N2CCc1ccccc1 returned LGR2 antag 1 and EWS-Fli block 0.
`O=C(O)CCCOc1ccc(Cl)cc1Cl` gave TWEAK Fn14 block 22, EWS-Fli block -3, TROY NFkB inh -6 and EBV LMP1 NFkB 59*.
C=Cc1cc(OC)c2c(c1)c(=O)oc1c2cc(OC)c2c(O)ccc(C3OC(C)C(O)C(C)(O)C3O)c21 (stereo unspecified) was read as TWEAK Fn14 block 91*, EWS-Fli block 28, TROY NFkB inh -5 and EBV LMP1 NFkB 88*.
For CC1CC(C)(O)CC(C(O)CC2CC(=O)NC(=O)C2)C1=O (stereo unspecified) the results were LGR2 antag 102*, TWEAK Fn14 block 98*, EWS-Fli block 46, TROY NFkB inh 80* and EBV LMP1 NFkB 90*.
Screening COC(=O)[C@@H]1[C@@H](CO)[C@@H]2Cn3c(cccc3=O)[C@H]1N2Cc1nccs1 returned LGR2 antag -7 and EWS-Fli block -6.
`CCN1C[C@]2(C)CC[C@H](O)[C@]34C1[C@H](C[C@H]23)[C@@]1(O)C[C@H](OC)[C@H]2C[C@@H]4[C@@H]1C2O` (stereo partly specified) gave LGR2 antag -6, TWEAK Fn14 block -54, EWS-Fli block -7, TROY NFkB inh 5 and EBV LMP1 NFkB 90*.
Screening COc1cccc(-c2ccc([C@@H]3[C@H](CO)N4CCCCN(C(=O)Cc5ccncc5)C[C@@H]34)cc2)c1 returned LGR2 antag 12.
`COC(=O)C1=C(c2ccc3ccccc3c2)C[C@@H]2CC[C@H]1N2C(=O)N1CCC(O)CC1` gave TWEAK Fn14 block 1, TROY NFkB inh 2 and EBV LMP1 NFkB 85*.
For CCC1CN2CCc3cc(OC)c(OC)cc3C2CC1CC1NCCc2c1[nH]c1ccc(O)cc21 (stereo unspecified) the results were LGR2 antag 100*, TWEAK Fn14 block 99*, EWS-Fli block 29, TROY NFkB inh 85* and EBV LMP1 NFkB 83*.
`NC(=O)c1c(Br)n(C2OC(CO)C(O)C2O)c2ncnc(N)c12` (stereo unspecified) gave LGR2 antag 7, TWEAK Fn14 block 18, EWS-Fli block 32, TROY NFkB inh 10 and EBV LMP1 NFkB -6.
Screening Oc1ccc(O)c2c1C1(Cl)C(Cl)=C(Cl)C2(Cl)C1(Cl)Cl returned LGR2 antag 23, TWEAK Fn14 block 43, EWS-Fli block -12, TROY NFkB inh 52* and EBV LMP1 NFkB 6.
Screening COc1ccc(CCn2c(O)c(C=Nc3ccc(F)cc3)c(=O)[nH]c2=O)cc1OC returned LGR2 antag 5, TWEAK Fn14 block -5, EWS-Fli block 1 and TROY NFkB inh 35.
Screening COC(=O)C1=C(c2ccc(F)cc2OCc2ccccc2)C[C@@H]2CC[C@H]1N2C(=O)N1CCCCC1 returned LGR2 antag 9, TWEAK Fn14 block 2, EWS-Fli block 10, TROY NFkB inh -18 and EBV LMP1 NFkB 0.
`Cc1cccc(C)c1-n1nnnc1C(CCc1ccccc1)N1CCC2(CC1)C(=O)NCN2c1ccccc1` (stereo unspecified) gave LGR2 antag 20, TWEAK Fn14 block 31, EWS-Fli block 21 and TROY NFkB inh 67*.
Screening CCOC(=O)[C@]12Cc3cc(C)ccc3[C@H]1N(C1CCCCC1)C(=O)c1ccccc12 returned LGR2 antag 64*, TWEAK Fn14 block 69*, EWS-Fli block 43 and TROY NFkB inh 44.
